Reference: PubChem BioAssay (NCATS)
Inconclusive results are not listed. The source made the active and inactive calls. Calls follow the shape of the dose curve; as a rule, active = well fitted curve in the direction sought with a large enough effect; inconclusive = small, poorly fitted or top-dose-only effect, or another doubt; inactive = no such curve, though single readings can be large; an effect the other way counts as inactive or inconclusive.

What was measured:
[1] = MultiTox-Fluor Cytotoxicity Assay - LYMP1-001 - Live Cells (AID 947)
[2] = Cell Viability - LYMP1-002 - Assay at 16 hr (AID 948)
Outline: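 LYMP1-002 human lymphoblastoid cells, 2500/well; 5 hr 37 C; cpd 16 hr 37 C; CellTiter-Glo 30 min RT; luminescence (ATP). Concentration-response, Hill-fit AC50. Pos ctrl tetraoctylammonium bromide.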

[3] = MultiTox-Fluor Cytotoxicity Assay - LYMP1-002 - Live Cells (AID 955);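 also: cells exposed to compound for 16 hours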
Outline: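 LYMP1-002 lymphoblastoid cells; 2500 cells/well; 16 hr compound exposure, 37 C; MultiTox-Fluor reagent 60 min RT; live-cell fluorescence Ex/Em=405/510; qHTS concentration-response, Hill-equation AC50; tetraoctylammonium bromide positive control.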

[4] = MultiTox-Fluor Cytotoxicity Assay - LYMP1-002 - Dead Cells (AID 960);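 also: cells exposed to compound for 16 h at 37 °C; nearly all actives have a fitted effect of over 60% in size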
Outline: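 Readout: fluorescence at 485/520 from cell-impermeant bis-AAF-R110 cleaved by proteases leaking from damaged cells. LYMP1-002 lymphoblastoid line, 16 hr compound treatment at 37 C, concentration-response in qHTS format; Hill-equation AC50 values.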

[5] = MultiTox-Fluor Cytotoxicity Assay - LYMP1-003 - Dead Cells (AID 961);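 also: cells exposed to compound for 16 h at 37 °C; nearly all actives have a fitted effect of over 70% in size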
Outline: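 Human lymphoblastoid LYMP1-003 cells (2500/well) were treated with compounds for 16 hr at 37 C in complete medium. Dead-cell protease release was read by bis-AAF-R110 fluorescence (Ex/Em 485/520). AC50 came from Hill fits, normalized to DMSO and 15 uM tetraoctylammonium bromide.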

[6] = MultiTox-Fluor Cytotoxicity Assay - LYMP1-003 - Live Cells (AID 962);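 also: cells exposed to compound for 16 hours at 37 °C; cytotoxic hits lower the live-cell protease signal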
Outline: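 Readout: live-cell fluorescence (Ex/Em=405/510) from GF-AFC cleavage after 60 min MultiTox-Fluor reagent at room temperature. Lymphoblastoid LYMP1-003 cells, 16 hr compound treatment, 37 C. Concentration-response fitted to standard Hill equation for AC50.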

[7] = Cell Viability - LYMP1-003 - Assay at 24 hr (AID 963)
Outline: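 CellTiter-Glo luminescence (intracellular ATP) read after 24 hr, 37 C compound exposure of 2500 LYMP1-003 human lymphoblastoid cells/well in complete medium; qHTS concentration series; AC50 via standard Hill equation.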

[8] = Cell Viability - LYMP1-003 - Assay at 40 hr (AID 964); also: series mostly up to about 92 µM; nearly all actives have a fitted effect of over 60% in size
Outline: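 LYMP1-003 lymphoblastoid cells, 2500/well; 5 hr preincubation, 40 hr compound exposure, 37 C; CellTiter-Glo 30 min RT; luminescence; Hill-fit AC50. Positive control tetraoctylammonium bromide.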

[9] = Cell Viability - LYMP2-003 (AID 965);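 also: cells exposed to compounds for 24 h before reading; nearly all actives have a fitted effect of over 50% in size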
Outline: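 CellTiter-Glo luminescence (cellular ATP) after 24 h compound exposure at 37 C in complete medium; 2500 cells/well, 5 h settling beforehand. Concentration-response fitted to standard Hill equation for AC50. Tetraoctylammonium bromide served as positive control.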

[10] = Cell Viability - LYMP2-004 (AID 966); also: nearly all actives have a fitted effect of over 65% in size
Outline: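 Luminescent ATP read-out (CellTiter-Glo, 30 min RT) after 24 hr compound exposure at 37 C; 2500 lymphoblastoid cells/well, complete medium. Decrease in ATP = cytotoxicity; AC50 from standard Hill model.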

[11] = Cell Viability - LYMP2-005 (AID 967); also: series mostly up to about 92 µM
Outline: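 Steps: seed 2500 LYMP2-005 cells/well, incubate 5 h at 37 C, add compound, incubate 24 h at 37 C, add CellTiter-Glo, wait 30 min at RT, read luminescence. Concentration-response data fitted to Hill equation for AC50.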

[12] = Cell Viability - LYMP2-009 (AID 968); also: series mostly up to about 92 µM; nearly all actives have a fitted effect of over 55% in size
[13] = Cell Viability - LYMP2-011 (AID 969);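 also: cells exposed to compound for 24 hours; nearly all actives have a fitted effect of over 60% in size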
Outline: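 Luminescent ATP read-out (CellTiter-Glo, 30 min RT) after 24 hr compound exposure at 37 C in human lymphoblastoid cells, 2500 cells/well. Decreasing ATP indicates cytotoxicity; AC50 from standard Hill fit.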

[14] = Cell Viability - LYMP2-013 (AID 970); also: series mostly up to about 92 µM; nearly all actives have a fitted effect of over 55% in size
Outline: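 CellTiter-Glo luminescence (cellular ATP) read after 30 min at RT. Cells: human lymphoblastoid line, 2500/well, 24 hr compound exposure at 37 C. Tetraoctylammonium bromide positive control; AC50 via standard Hill fit of qHTS titrations.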

[15] = Cell Viability - LYMP2-017 (AID 972);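 also: series mostly up to about 92 µM; cells exposed to compound for 24 hours at 37 °C; nearly all actives have a fitted effect of over 55% in size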
Outline: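 Luminescent ATP read-out (CellTiter-Glo, 30 min RT) reports viable cell number. Cells: human lymphoblastoid line, 2500 per well, 5 hr preincubation, 24 hr compound exposure at 37 C. AC50 is derived from qHTS concentration-response data using the standard Hill model.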

[16] = Cell Viability - LYMP2-019 (AID 973); also: nearly all actives have a fitted effect of over 55% in size
Outline: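 qHTS, 1536-well; 2500 cells/well; 5 hr pre-incubation, 24 hr compound exposure, 37 C; CellTiter-Glo added, 30 min RT; luminescence read; AC50 via standard Hill equation.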

[17] = Cell Viability - LYMP2-021 (AID 974)
Outline: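 ATP luminescence (CellTiter-Glo, 30 min RT) after 24 h compound exposure at 37 C; 2500 human lymphoblastoid cells/well, 5 h settle beforehand. Cytotoxicity = concentration-dependent ATP drop, AC50 by Hill fit.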

[18] = Cell Viability - LYMP2-023 (AID 975)
Outline: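 CellTiter-Glo luminescence after 30 min at room temperature; decrease in intracellular ATP reflects toxicity. Cells: human lymphoblastoid line, 2500/well, 24 hr compound exposure at 37 C. AC50 fitted to standard Hill equation from concentration-response.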

[19] = Cell Viability - LYMP2-025 (AID 976); also: series mostly up to about 92 µM
Outline: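 CellTiter-Glo luminescence (cellular ATP) after 24 h compound exposure at 37 C; LYMP2-025 human lymphoblastoid cells, 2500/well, complete medium. Tetraoctylammonium bromide positive control. AC50 by Hill equation fit of qHTS concentration-response.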

[20] = Cell Viability - LYMP2-002 (AID 977); also: series mostly up to about 92 µM
Outline: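 Human lymphoblastoid cells, 2500/well, complete medium; 5 h 37 C settle; compound 24 h 37 C; CellTiter-Glo, 30 min RT; luminescence. Decrease in ATP = cytotoxicity; AC50 via Hill equation.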

[21] = Cell Viability - LYMP2-006 (AID 978);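 also: series mostly up to about 92 µM; cells exposed to compound for 24 hours; nearly all actives have a fitted effect of over 60% in size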
Outline: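 qHTS, 1536-well; 2500 cells/well, 5 hr 37 C; cpd 24 hr 37 C; CellTiter-Glo 30 min RT; luminescence. Tetraoctylammonium bromide pos. ctrl. AC50 via Hill eqn.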

[22] = Cell Viability - LYMP2-007 (AID 979)
Outline: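 qHTS cytotoxicity: 2500 cells/well, 5 hr 37 C settle, compound 24 hr 37 C, CellTiter-Glo 30 min RT, luminescence. Decrease in ATP = toxicity. AC50 by standard Hill equation; tetraoctylammonium bromide positive control.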

[23] = Cell Viability - LYMP2-008 (AID 980); also: nearly all actives have a fitted effect of over 60% in size
Outline: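 Luminescent ATP read-out (CellTiter-Glo, 30 min RT) after 24 hr compound exposure at 37 C of human lymphoblastoid cells in complete medium. Decrease in ATP taken as cytotoxicity; AC50 derived by standard Hill fit of qHTS concentration-response data.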

Measured: Potency

Oc1c(Cl)c(Cl)c(Cl)c(Cl)c1Cl
inactive: all assays above
